# Source: PubChem BioAssay
# Abs 340nm = compound absorbs light at 340 nm; compound absorbance at 340 nm, fold over control; fold change at 10 µM; 65,000 tested, under 10 active; AID 708;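 active means at 10 µM dose, initial 340 nm absorbance at least 2 fold that of control wells; inactive means change under 2 fold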;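 further: initial absorbance extrapolated from kinetic A340 decline of NADH oxidation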
# PMK inhibit = S. pneumoniae PMK inhibition | purified PMK, PK/LDH-coupled NADH absorbance 340 nm | 0.49% of 65,000 active | inhibition, % at 10 µM;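 active means top-ranked compounds by inhibition in the single 10 µM screen, taking a fixed number of the strongest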;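 further: 0% = full reaction with DMSO carrier and 100% = background rate without enzyme reaction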
# Fluor 339 460 = intrinsic fluorescence of library compounds, ex339/em460 – biochemical, MLSMR library, data from DPM-DC assay, artefact control, profiling panel; compound autofluorescence, ex339/em460 nm, NADH buffer; hits give high values; 1 = no-compound wells, NADH background; fluorescence fold increase at 10 µM; 5.5% of 65,000 active; AID 709;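 active means at 10 µM, mean starting fluorescence two-fold or more over control wells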;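 further: signal is the first read of a kinetic run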
# Spn MK inh = inhibitors of Streptococcus pneumoniae mevalonate kinase; AID 555; purified MK, PK/LDH-coupled NADH absorbance 340 nm; inhibition, % at 10 µM; 0.48% of 65,000 active;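 active means ranked among the strongest by inhibition in the single 10 µM screen, a fixed top-ranked set picked for dose follow-up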
# NADH coupling = blocks coupling enzymes of NAD/NADH assays | coupled PK/LDH NADH assays, four targets | IC50, µM (highest dose often 10 µM), for the others: at the highest dose inhibition | 0.02% of 65,000 active | AID 774;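 active means single-dose screening hits from any of four coupled enzyme assays that gave an IC50 when retested across doses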;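 further: the DPM-DC format reads NADH fluorescence rather than 340 nm absorbance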
# DPM-DC inhibit = S. pneumoniae DPM-DC inhibition; purified DPM-DC, PK/LDH coupled NADH fluorescence; calls only at 10 µM; 0.49% of 65,000 active; AID 556;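 active means the 320 compounds with the highest percent inhibition in the single-dose primary screen, excluding strongly autofluorescent ones, cut at about 32% in these data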;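 further: kinetic rate of NADH fluorescence loss reporting ADP formed by the decarboxylase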
# The depositor's hits bear a star; i = inactive; . = no result given; + = active, no number; ! = not confirmed by another sample. In the library only some 6.8% were active in any assay of this set; here they are far more common.
SMILES,Abs 340nm,PMK inhibit,Fluor 339 460,Spn MK inh,NADH coupling,DPM-DC inhibit
Cc1ccc(S(=O)(=O)Cn2cnnn2)cc1,1,9,1.1,4,4%,i
CCN(CC)S(=O)(=O)c1cccc(-c2nnc(SCC(=O)c3cc(C)n(C)c3C)o2)c1,1,12,1.1,0,4%,i
COc1cc(NC(=O)c2ccc3c(c2)OCO3)ccc1NC(=O)C(C)C,1.1,7,1.5,0,7%,i
CCc1ccc2[nH]c(=O)c(CN(CCCN3CCOCC3)C(=O)Nc3cccc(Cl)c3)cc2c1,1,15,1.2,8,8%,i
Cc1nc2c(C)cccn2c1/C(O)=C1\C(=O)C(=O)N(CCN(C)C)C1c1ccncc1 (centres undefined),1.1,10,1.1,9,6%,i
CC1(C)Cc2nc(NCCCO)c(C#N)cc2CO1,1.1,4,2.4*,0,2%,.
O=C(Nc1cccc2nsnc12)c1cccs1,1.1,11,3.6*!,6,9%,.
COC(=O)COc1ccc2c(=O)c(Oc3ccccc3)c(C)oc2c1,1,0,1.1,11,4%,i
Cc1oc(-c2ccc3c(c2)OCCO3)cc1C(=O)O,1.1,0,1.2,0,0%,i
CCCC(=O)Nc1ccc2oc(-c3ccncc3)nc2c1,1.1,10,3.6*,16,13%,.
Cc1ccccc1-c1nnc(-c2ccc(Br)cc2)o1,1,7,1.1,5,4%,i
Cc1csc2ncc(C(=O)NCc3ccccn3)c(=O)n12,1.2,10,2.1*,6,8%,.
COCCCn1c(=NC(=O)c2ccncc2)c(C#N)cc2c(=O)n3cccc(C)c3nc21,1.1,0,3.9*,9,5%,.
CC1CN(Cc2nc3c(c(=O)n(C)c(=O)n3C)n2CCCc2ccccc2)CC(C)O1 (centres undefined),0.98,13,1.1,11,8%,i
CNC(=O)Cn1ncc2c(C)n(Cc3ccc(C)cc3)c(C)c2c1=O,1,34*,1.1,0,11%,i
COc1cc(CN2CCC(C(=O)N3CCN(c4ccccc4F)CC3)CC2)cc(OC)c1OC,1,5,1.1,39,15%,i
NC(=O)c1cc2ccc(O)cc2oc1=Nc1ccccc1,1.1,8,1.9,7,9%,i
Cc1cccc(-c2c3c(=O)n(C)c(=O)n(C)c3cn2-c2ccccc2O)c1,1,0,2.6*,11,10%,i
CCOc1ccc(S(=O)(=O)Nc2ccccc2C(=O)NCC2CCCO2)cc1 (centres undefined),1,8,2.1*,5,7%,.
Cc1cc(=O)[nH]c(/N=C(\N)Nc2cccc3ccccc23)n1,1,19,1.1,9,22%,+
NS(=O)(=O)c1ccc(S(=O)(=O)N(Cc2ccccc2F)CC2CCCO2)cc1 (centres undefined),1,0,1.1,7,2%,i
Cc1cc(C)c(S(=O)(=O)NCCC2CCCN2C)c(C)c1 (centres undefined),0.99,7,0.99,0,2%,i
CC(C)CCN1CC(C(=O)NCCC2=CCCCC2)CC1=O (centres undefined),1,21,1.1,0,7%,i
CN(C)CC(C)(C)CNC(=O)C1CCN(Cc2ccccc2O)CC1,1,14,1.1,7,7%,i
CC(=O)c1cc2c(cc1NC(=O)c1cc(C)nn1-c1ccccc1)OCO2,1.1,3,2.2*,3,3%,.
SMILES,Abs 340nm,PMK inhibit,Fluor 339 460,Spn MK inh,NADH coupling,DPM-DC inhibit
COc1ccccc1CNC(=O)c1cnc2sccn2c1=O,1.1,6,1.1,1,4%,i
COc1ccc(-n2ncc3c(NCc4ccc5c(c4)OCO5)ncnc32)cc1,0.97,1,1.1,0,2%,i
COc1ccc(C2Nc3ccccc3C(=O)N2O)cc1OC (centres undefined),1,18,1.2,0,7%,i
C=CCSc1nc(N)c(C(=O)Nc2ccccc2C)cc1C(N)=O,1.1,7,1.1,8,2%,i
COc1cc(C(=O)Nc2ccc3c(c2)OCO3)ccc1-n1cnnn1,1,12,1.2,14,19%,+
CCOC(=O)C1CCCN(c2ncnc3c2cnn3-c2cccc(C)c2)C1 (centres undefined),1,15,1.1,0,5%,i
N#CCCN1CCN(C(CNS(=O)(=O)c2ccc(Cl)cc2)c2ccccc2)CC1 (centres undefined),1,13,1.1,2,5%,i
Cc1nc2ccccc2c2oc(C(=O)Nc3ccc4c(c3)OCCO4)cc12,1,7,2.1*,14,11%,.
COc1cccc(NC(=O)c2oc3ccccc3c2NC(=O)c2ccc3c(c2)OCO3)c1,1.1,3,2.6*,0,1%,i
CCC(CC)C(=O)Nc1c2cnn(-c3ccccc3)c2nc(=O)n1-c1ccccc1,1,3,2.2*,4,8%,i
COC(=O)c1[nH]c2ccc(C)cc2c1NC(=O)CN1CCN(c2ccc(F)cc2)CC1,1,8,2.2*,8,9%,i
CCOC(=O)c1oc2ccc3c(c2c1C)C(=O)CC1(CCN(C(=O)OCC)CC1)O3,1,5,1.5,9,5%,i
CCN(CC)C(=O)CSc1nc(C)cc(-c2cccs2)c1C#N,1.1,8,1.1,11,10%,i
Cc1cc(N2CCN(c3nc(N4CCOCC4)nc4ccccc34)CC2)c2ccccc2n1,1.1,6,2.1*,3,7%,i
COc1ccc2cc3cc(C(=O)NCCN4CCN(Cc5ccccc5)CC4)oc3nc2c1,1.1,12,5.2*,3,8%,.
COC(=O)c1ccccc1NC(=O)c1cc2ncc(Br)cn2n1,1.1,5,2.1*,13,10%,i
Nc1nc(NC(=O)c2ccco2)nn1-c1ccccc1,1,0,1.1,6,2%,i
CC1CN(c2oc(-c3ccccc3Cl)nc2C#N)CC(C)O1 (centres undefined),1.1,2,1.8,6,8%,i
CCOC(=O)N1CCC(NC(=O)c2ccc3c(c2)sc2nc(-c4cccc(OC)c4)cn23)CC1,0.98,13,1.8,10,6%,i
O=C(O)c1cc(-c2ccco2)nc2ccc(Br)cc12,1.1,16,2.6*,5,14%,i
CCC(=O)Nc1cccc(NC(=O)COc2ccc(OC)cc2)c1,1,0,1.1,9,5%,i
Cn1nnnc1SCc1cn2cccnc2n1,1,14,3.3*,2,3%,.
Cc1ccc2nc3c(cc(C#N)c(=O)n3CCN3CCOCC3)c(=O)n2c1,1,1,3*,7,9%,i
CCC1CCCCN1Cc1nc2c(c(=O)n(C)c(=O)n2C)n1Cc1cccc2ccccc12 (centres undefined),1,13,1.1,3,12%,i
O=C(Nc1cccc(Cl)c1)c1cnn2cccnc12,1.1,5,1.1,13,7%,i
